# Assay results reported in publication doi:10.1101/2024.03.05.583629.
# Target: pT7_6His-AlfaTag-HOXD13 (human, UniProt P35453 263-343)
# Experiment: PADIT-seq
# Conditions: dsDNA, one strand shown
# Chain of pT7_6His-AlfaTag-HOXD13 (P35453 263-343): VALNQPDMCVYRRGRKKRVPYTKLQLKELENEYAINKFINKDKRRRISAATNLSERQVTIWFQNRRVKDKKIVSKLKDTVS
row,Sequence,binding signal
1,CTCGAGGATATCAAGATCTGGCCTCGGCATTTTAGAAGGAACCTCTAGCTAGCCGACTCACTATAGGGATAATCGCCCTGAGCAAAGACC,0.382 ± 0.0937 log2FC
2,CTCGAGGATATCAAGATCTGGCCTCGGCTTTTTAGCAGGAACCTCTAGCTAGCCGACTCACTATAGGGATAATCGCCCTGAGCAAAGACC,0.699 ± 0.0959 log2FC
3,CTCGAGGATATCAAGATCTGGCCTCGGCCTTTTAGCAGGAACCTCTAGCTAGCCGACTCACTATAGGGATAATCGCCCTGAGCAAAGACC,0.506 ± 0.084 log2FC
4,CTCGAGGATATCAAGATCTGGCCTCGGCCTATTAAAAGGAACCTCTAGCTAGCCGACTCACTATAGGGATAATCGCCCTGAGCAAAGACC,3.05 ± 0.0763 log2FC
5,CTCGAGGATATCAAGATCTGGCCTCGGCGCGCGAGCGGGAACCTCTAGCTAGCCGACTCACTATAGGGATAATCGCCCTGAGCAAAGACC,-0.654 ± 0.136 log2FC
6,CTCGAGGATATCAAGATCTGGCCTCGGCGCGTGGCCAGGAACCTCTAGCTAGCCGACTCACTATAGGGATAATCGCCCTGAGCAAAGACC,-1.04 ± 0.128 log2FC
7,CTCGAGGATATCAAGATCTGGCCTCGGCTTTTTACTTGGAACCTCTAGCTAGCCGACTCACTATAGGGATAATCGCCCTGAGCAAAGACC,1.32 ± 0.0895 log2FC
8,CTCGAGGATATCAAGATCTGGCCTCGGCGTTTTAATGGGAACCTCTAGCTAGCCGACTCACTATAGGGATAATCGCCCTGAGCAAAGACC,2.46 ± 0.0744 log2FC
9,CTCGAGGATATCAAGATCTGGCCTCGGCATTTTAGATGGAACCTCTAGCTAGCCGACTCACTATAGGGATAATCGCCCTGAGCAAAGACC,0.542 ± 0.096 log2FC
10,CTCGAGGATATCAAGATCTGGCCTCGGCGTTTTATAGGGAACCTCTAGCTAGCCGACTCACTATAGGGATAATCGCCCTGAGCAAAGACC,3.33 ± 0.0804 log2FC
11,CTCGAGGATATCAAGATCTGGCCTCGGCCGCTGACGCGGAACCTCTAGCTAGCCGACTCACTATAGGGATAATCGCCCTGAGCAAAGACC,-0.995 ± 0.158 log2FC
12,CTCGAGGATATCAAGATCTGGCCTCGGCATTTTATTCGGAACCTCTAGCTAGCCGACTCACTATAGGGATAATCGCCCTGAGCAAAGACC,1.83 ± 0.0742 log2FC
13,CTCGAGGATATCAAGATCTGGCCTCGGCCTTTTAAAGGGAACCTCTAGCTAGCCGACTCACTATAGGGATAATCGCCCTGAGCAAAGACC,2.37 ± 0.0692 log2FC
14,CTCGAGGATATCAAGATCTGGCCTCGGCTGTATAAAAGGAACCTCTAGCTAGCCGACTCACTATAGGGATAATCGCCCTGAGCAAAGACC,2.01 ± 0.0809 log2FC
15,CTCGAGGATATCAAGATCTGGCCTCGGCGTTTTAGTCGGAACCTCTAGCTAGCCGACTCACTATAGGGATAATCGCCCTGAGCAAAGACC,-0.506 ± 0.12 log2FC
16,CTCGAGGATATCAAGATCTGGCCTCGGCAACATAAAAGGAACCTCTAGCTAGCCGACTCACTATAGGGATAATCGCCCTGAGCAAAGACC,1.52 ± 0.0783 log2FC
17,CTCGAGGATATCAAGATCTGGCCTCGGCCTGGTAAAAGGAACCTCTAGCTAGCCGACTCACTATAGGGATAATCGCCCTGAGCAAAGACC,0.442 ± 0.0982 log2FC
18,CTCGAGGATATCAAGATCTGGCCTCGGCCGCTCGCGCGGAACCTCTAGCTAGCCGACTCACTATAGGGATAATCGCCCTGAGCAAAGACC,-1.03 ± 0.134 log2FC
19,CTCGAGGATATCAAGATCTGGCCTCGGCCGCCCATCTGGAACCTCTAGCTAGCCGACTCACTATAGGGATAATCGCCCTGAGCAAAGACC,-0.946 ± 0.119 log2FC
20,CTCGAGGATATCAAGATCTGGCCTCGGCATTTTATTGGGAACCTCTAGCTAGCCGACTCACTATAGGGATAATCGCCCTGAGCAAAGACC,3.32 ± 0.0805 log2FC
21,CTCGAGGATATCAAGATCTGGCCTCGGCCGCCCATAAGGAACCTCTAGCTAGCCGACTCACTATAGGGATAATCGCCCTGAGCAAAGACC,-0.213 ± 0.101 log2FC
22,CTCGAGGATATCAAGATCTGGCCTCGGCGCCTTAAAAGGAACCTCTAGCTAGCCGACTCACTATAGGGATAATCGCCCTGAGCAAAGACC,0.578 ± 0.0742 log2FC
23,CTCGAGGATATCAAGATCTGGCCTCGGCGTTTTAAACGGAACCTCTAGCTAGCCGACTCACTATAGGGATAATCGCCCTGAGCAAAGACC,0.884 ± 0.0954 log2FC
24,CTCGAGGATATCAAGATCTGGCCTCGGCGTTTTAACCGGAACCTCTAGCTAGCCGACTCACTATAGGGATAATCGCCCTGAGCAAAGACC,-0.0101 ± 0.0939 log2FC
25,CTCGAGGATATCAAGATCTGGCCTCGGCAAACCACGCGGAACCTCTAGCTAGCCGACTCACTATAGGGATAATCGCCCTGAGCAAAGACC,-0.989 ± 0.132 log2FC
26,CTCGAGGATATCAAGATCTGGCCTCGGCGTTTTAAGGGGAACCTCTAGCTAGCCGACTCACTATAGGGATAATCGCCCTGAGCAAAGACC,1.67 ± 0.0925 log2FC
